Measurements as given in PubChem BioAssay (EPA / NIEHS).
Calls of active or inactive are those of the source. Rule for the calls: active = hit-call score of the fitted dose curve at least 0.9, where 1 is the maximum; inactive = score below 0.9.

These compounds were tested against CCAAT/enhancer-binding protein beta (Homo sapiens) (UniProt P17676) (assay: ATG_C_EBP_CIS: Attagene CIS-FACTORIAL HepG2 Assay for human CCAAT/Enhancer Binding Protein (C/EBP) beta (AID 2282927)). Conditions: HepG2 Attagene cis-factorial transcription factor reporter; actives raise or lower the signal.
Sequence of CCAAT/enhancer-binding protein beta (Homo sapiens) (P17676 whole entry, looked up): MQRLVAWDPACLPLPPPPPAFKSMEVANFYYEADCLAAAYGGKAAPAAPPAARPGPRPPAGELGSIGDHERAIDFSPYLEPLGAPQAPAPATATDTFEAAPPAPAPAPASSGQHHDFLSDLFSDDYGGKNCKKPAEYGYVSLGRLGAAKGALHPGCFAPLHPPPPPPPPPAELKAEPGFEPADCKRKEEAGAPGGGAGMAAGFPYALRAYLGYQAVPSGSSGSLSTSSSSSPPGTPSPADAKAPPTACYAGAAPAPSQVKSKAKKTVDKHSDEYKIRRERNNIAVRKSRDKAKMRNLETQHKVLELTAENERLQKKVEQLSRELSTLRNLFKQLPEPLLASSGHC
Method in brief: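 Endogenous transcription factor activity in human liver HepG2 cells is inferred from induction of a CEBPB-linked reporter mRNA. Exposure lasts 24 h; activity is fitted in both directions relative to DMSO.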

outcome, inactive:
CC1(C)S[C@@H]2[C@H](NC(=O)[C@H](N)c3ccccc3)C(=O)N2[C@H]1C(=O)O
CCC(C)(CCC(C)C)C(=O)O (stereo not given)
Cc1cc(C)c(S(=O)(=O)O)cc1N=Nc1cc(S(=O)(=O)O)c2ccccc2c1O
CCCc1c(OCCCCc2nn[nH]n2)ccc(C(C)=O)c1O
Clc1ccccn1
CCCCCCOC(=O)CCCCCCCC(=O)OCCCCCC
CC1=NN(c2cc(Cl)c(S(=O)(=O)O)cc2Cl)C(=O)C1N=Nc1ccc(S(=O)(=O)O)cc1 (stereo not given)
O=C(O)Cc1c[nH]c2ccccc12
CCCCCCCCCCC1CO1 (stereo not given)
NCc1ccccc1
O=[N+]([O-])c1ccc2nc[nH]c2c1
CCCCn1cc[n+](C)c1
CC(C)CC(=O)O
C[Si](C)(C)O[Si](C)(C)O[Si](C)(C)C
Cc1cc(O)cc(C)c1Cl
CC(C)n1c(/C=C/[C@@H](O)C[C@@H](O)CC(=O)O)c(-c2ccc(F)cc2)c2ccccc21
CC1=C(CC=O)C(C)(C)CCC1
CC(O)(P(=O)(O)O)P(=O)(O)O
Cc1ccccc1S(N)(=O)=O
C=C(C)C(=O)OCC1CCCO1 (stereo not given)
OCCOCCOCCOCCOCCO
C1=CCC=C1
CC(C)CC(=O)CC(C)CC(C)C (stereo not given)

AC50, active:
c1cc(N(CC2CO2)CC2CO2)ccc1Cc1ccc(N(CC2CO2)CC2CO2)cc1 (stereo not given) 99.5 µM
Cc1cccnc1 100 µM
